Test results from PubChem BioAssay.
Calls of active or inactive are those of the source. The rule behind the calls is not given here.

Experiment: inhibition of 3D7 malaria parasite growth – strain 3D7 (AID 2306);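 note: 0% = DMSO wells and 100% = chloroquine plus artemisinin control wells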
Conditions: P. falciparum 3D7 erythrocytic growth, LDH absorbance, 72 h; at 2 µM; active compounds read high
For `O=C(Nc1ccc(Cl)cc1)Nc1cccc(-c2cccc(-c3nc4ccc(F)cc4[nH]3)c2)c1`, the growth inhibition was 100% (active).
In the case of `c1cncc(CCNCc2cccc(-c3csc(-c4nc5ccccc5[nH]4)c3)c2)c1`, the growth inhibition is reported as 100% (active).
For `COC(=O)c1cccc(NC(=O)NC2CCN(c3ccnc(NCc4ccc(F)cc4)n3)CC2)c1`, the growth inhibition was 93% (active).
For `Cc1cc(=O)c(-c2ccc(Oc3cccc(OC(F)(F)F)c3)cc2)c(C)[nH]1`, the growth inhibition was 97% (active).
With `COc1ccc(-c2csc(NC(=O)CCC(=O)O)n2)cc1OC` the growth inhibition was 94% (active).
In the case of `COc1nc2c(CCN3CC[C@H](NCc4cc(C#N)c5c(c4)CCO5)[C@H](O)C3)ccnc2cc1F`, the growth inhibition is reported as 99% (active).
With `O=C(/C=C/c1ccc(Cl)c(Cl)c1)NCCCCCN1CCC(CCNC(=O)/C=C/c2ccccc2F)CC1` the growth inhibition was 94% (active).
With `COc1ccc(NC(=O)Nc2ccc(-c3ccncc3)c(C(F)(F)F)c2)cc1N1CCN(C)CC1` the growth inhibition was 101% (active).
For `CCOC(=O)c1cccc(N/C(N)=N/c2nc(C)cc(NCCc3ccccc3)n2)c1`, the growth inhibition was 102% (active).
With `CC(C)OC(=O)c1ccc(NC(=O)N[C@@H](Cc2ccc(O)cc2)C(=O)NC2C[C@H]3CC[C@@H](C2)N3Cc2ccccc2)cc1` (some centres not stated) the growth inhibition was 92% (active).
In the case of `O=C(Nc1ccc(F)cc1)c1ccc(C(=O)NC2CCN(CC3CCCCC3)CC2)cc1`, the growth inhibition is reported as 99% (active).
For `CC(C)C[C@H](NC(=O)c1cc2ccccc2s1)C(=O)N[C@H]1CCN(Cc2ccc(OC[C@@H]3CCCN3C)c(Cl)c2)C1`, the growth inhibition was 101% (active).
For `CC(C)Cn1c2ccccc2c2nc3nc(N)nc(N)c3nc21`, the growth inhibition was 93% (active).
In the case of `O=C(/C=C/c1ccc(Cl)c(Cl)c1)NCCCCCN1CCC(NC(=O)c2ccc(F)cc2F)CC1`, the growth inhibition is reported as 96% (active).
With `CN1CCCN(Cc2cccc(-c3cccc(NC(=O)c4cccc(Cl)c4)c3)c2)CC1` the growth inhibition was 96% (active).
In the case of `Cc1cc(C(=O)NCc2ccc(-c3c(C)noc3C)cc2)n(-c2ccc(Cl)cc2)n1`, the growth inhibition is reported as 100% (active).
With `CC(=O)NCCNCc1cccc(C(=O)NCc2cccc(C(F)(F)F)c2)c1` the growth inhibition was 95% (active).
With `CC(=NN=C(N)N)c1ccc2ccc3ccccc3c2c1` the growth inhibition was 97% (active).
For `CCCNC(=O)Nc1cc2cc(-c3cccc(CN4CCCCC4)c3)ccc2n2c(C)nnc12`, the growth inhibition was 100% (active).
In the case of `CC(CCc1ccccc1)NCC(O)c1ccc2c3c(cccc13)C(=O)N2C` (configuration not stated), the growth inhibition is reported as 99% (active).
In the case of `Cc1cc2c(cc1C(F)(F)F)N(C(=O)Nc1cc(C(=O)NCCN(C)C)cc(C(F)(F)F)c1)CC2`, the growth inhibition is reported as 100% (active).
For `CN1CCN(c2ccnc3ccc(NC(=O)Cc4ccc5ccccc5c4)cc23)CC1`, the growth inhibition was 100% (active).
With `N#Cc1ccc(CN2CCC(NC(=O)c3ccc(-c4nnc(-c5cccc6ccccc56)o4)cc3)CC2)cc1` the growth inhibition was 98% (active).
In the case of `COc1cc(Cc2cnc(N)nc2N)cc(OCCCCCC(=O)O)c1OC`, the growth inhibition is reported as 95% (active).
With `COc1ccc(CNCc2cccc(-c3cccc(-c4nc5ccc(F)cc5[nH]4)c3)c2)cc1` the growth inhibition was 100% (active).
With `CC(=O)Nc1cccc(CN(Cc2ccc(-c3ccc(CNCc4cccnc4)cn3)cc2)C(=O)Cc2cccnc2)c1` the growth inhibition was 97% (active).
For `COc1ccc(NC(=O)Nc2cccc(-c3ccc(-c4nc5c(C)cccc5[nH]4)s3)c2)cc1`, the growth inhibition was 101% (active).
For `Cc1ccc(C2CCN(CCCCNC(=O)c3ccc(NC(=O)c4ccc(Cl)cc4)cc3)CC2)c(C)c1`, the growth inhibition was 96% (active).
In the case of `COC(=O)c1cccc(NC(=O)NC2CCN(c3ccnc(Nc4ccc(F)cc4)n3)C2)c1` (configuration not stated), the growth inhibition is reported as 100% (active).
In the case of `Cc1nc2ccc3ccc(CN(C)c4ccc(C(=O)N[C@@H](CCC(=O)O)C(=O)O)cc4)cc3c2c(=O)[nH]1`, the growth inhibition is reported as 95% (active).
With `COc1ccc2nccc([C@@H](O)CN3CCC(NCc4cc5sccc5nc4C(F)(F)F)CC3)c2c1` the growth inhibition was 89% (active).
In the case of `O=C(Nc1ccc(S(=O)(=O)N2CCOCC2)cc1)c1cc(-c2cc(Cl)ccc2O)n[nH]1`, the growth inhibition is reported as 96% (active).
In the case of `COc1ccc(S(=O)(=O)N2CCOCC2)cc1NC(=O)c1cc2ccccc2o1`, the growth inhibition is reported as 93% (active).
In the case of `CC1(C)N=C(N)N=C(N)N1OCCc1ccccc1`, the growth inhibition is reported as 96% (active).
In the case of `CCOC(=O)NC1=NC(C)(C)N(OCCCOc2cc(Cl)c(Cl)cc2Cl)C(NC(=O)OCC)=N1`, the growth inhibition is reported as 91% (active).
With `N#Cc1ccc2[nH]cc(-c3cn4cc(SC5CCCC5)ccc4n3)c2c1` the growth inhibition was 92% (active).
In the case of `COc1ccc(C2CC(=O)C3=C(C2)NC(C)=C(C(=O)OC2CCCC2)C3c2cccc(O)c2)cc1` (configuration not stated), the growth inhibition is reported as 88% (active).
